miR-122 sensor – miR-122 inhibition in Huh7 cells; Huh7 miR-122 Renilla luciferase sensor, 48 h; neutral wells = 0, positive control = 100; hit rate 0.3% among 340,000; activation (reporter increase), % at 12.5 µM;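 active means mean replicate activation score at least 90 and every replicate individually at or above 90; inconclusive means only one of the two criteria met; inactive means neither criterion met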;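 further: higher luciferase means less miR-122 activity so hits act as miR-122 inhibitors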
DYRK1A inh – inhibitors of rat Dyrk1A kinase; Q63470; ADP-Glo luminescence, NFATc1 peptide; inhibition, % at 12.5 µM; hit rate 0.43% among 310,000;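 further: plate controls were vehicle with enzyme for no effect and no enzyme for full effect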
INS-1E GSIS act – GLuc luminescence reporter in INS-1E cells, primary screen for activators of glucose-dependent secretion of insulin | INS-1E GLuc reporter insulin secretion, 2-3 h | activation, % at 16.6 µM | hit rate 0.61% among 370,000 | AID 743287;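 active means lowest replicate activation of at least 40%, so every replicate reaches that level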;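 further: 0% = median of neutral control wells and 100% = median of IBMX positive control wells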
Wnt bcat act – Wnt/beta-catenin pathway activation | hit rate 1.2% among 300,000 | activation, % at 9.35 µM | Wnt/beta-catenin reporter cell assay, activator, plate reader | AID 743398; in the data active means activation above about 30%, passing the limit was not always enough; inconclusive means no clear call, values can overlap the other calls;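 further: 0% = neutral control wells and 100% = positive control wells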
MITF TRPM1 HTS – activators of MITF-driven TRPM1 promoter activity in SK-MEL-5 cells; SK-MEL-5 TRPM1-promoter luciferase, 24 h; % of positive control, neutral wells = 0; activation, % at 12.5 µM; hit rate 0.75% among 300,000; AID 588334;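 active means mean activation of at least 80% with every replicate also reaching 80%; inconclusive means mean reaches 80% but some replicate falls short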;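 further: 0% = neutral control wells and 100% = parthenolide positive control wells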
NSD2 inh – blocks human histone methyltransferase NSD2 | O96028 | NSD2 peptide methylation, AlphaScreen, 120 min | hit rate 0.54% among 310,000 | inhibition, % at 12.5 µM
Target sequence (O96028 whole entry, looked up): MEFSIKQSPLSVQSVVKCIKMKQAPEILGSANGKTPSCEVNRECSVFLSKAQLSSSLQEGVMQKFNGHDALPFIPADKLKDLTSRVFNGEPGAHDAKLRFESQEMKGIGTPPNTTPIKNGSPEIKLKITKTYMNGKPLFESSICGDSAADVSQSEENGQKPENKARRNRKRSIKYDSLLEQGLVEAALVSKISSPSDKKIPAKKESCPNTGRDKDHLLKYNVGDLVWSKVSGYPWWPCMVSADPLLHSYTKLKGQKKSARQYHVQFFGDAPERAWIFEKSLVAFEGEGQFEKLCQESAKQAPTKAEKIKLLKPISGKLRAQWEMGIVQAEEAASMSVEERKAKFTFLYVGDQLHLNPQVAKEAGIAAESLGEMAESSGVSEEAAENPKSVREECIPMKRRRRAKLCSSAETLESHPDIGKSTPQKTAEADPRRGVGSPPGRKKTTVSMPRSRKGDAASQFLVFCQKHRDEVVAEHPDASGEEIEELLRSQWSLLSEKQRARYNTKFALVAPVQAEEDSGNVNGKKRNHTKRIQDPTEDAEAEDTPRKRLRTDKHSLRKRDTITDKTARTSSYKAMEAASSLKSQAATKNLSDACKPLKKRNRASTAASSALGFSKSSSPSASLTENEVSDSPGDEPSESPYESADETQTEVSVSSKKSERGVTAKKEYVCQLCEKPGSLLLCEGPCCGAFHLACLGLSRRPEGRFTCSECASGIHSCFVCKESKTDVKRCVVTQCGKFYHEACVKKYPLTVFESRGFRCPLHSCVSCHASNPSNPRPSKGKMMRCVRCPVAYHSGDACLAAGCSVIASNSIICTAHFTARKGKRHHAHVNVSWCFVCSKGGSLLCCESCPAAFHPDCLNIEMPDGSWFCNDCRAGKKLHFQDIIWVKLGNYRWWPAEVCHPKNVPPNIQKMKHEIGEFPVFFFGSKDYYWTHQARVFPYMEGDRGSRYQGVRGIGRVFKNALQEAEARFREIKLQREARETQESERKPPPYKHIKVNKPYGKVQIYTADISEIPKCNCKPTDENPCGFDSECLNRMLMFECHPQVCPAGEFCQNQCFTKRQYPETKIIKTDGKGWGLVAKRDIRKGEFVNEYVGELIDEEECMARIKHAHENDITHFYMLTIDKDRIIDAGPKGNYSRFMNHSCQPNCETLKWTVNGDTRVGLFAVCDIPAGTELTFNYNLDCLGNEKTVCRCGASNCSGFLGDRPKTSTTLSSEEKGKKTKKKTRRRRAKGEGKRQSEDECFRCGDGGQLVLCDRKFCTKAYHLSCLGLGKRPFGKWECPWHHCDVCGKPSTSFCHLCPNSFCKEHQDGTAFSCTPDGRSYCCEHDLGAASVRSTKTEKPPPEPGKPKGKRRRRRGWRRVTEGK
Starred values were filed as active, the others as inactive; [ ] = dose if it differs, or a comment. Shown are actives, neighbours in structure and some others; about 2.4% of the full set was active somewhere. Unless noted, no stated cut-off is given here; in the data, active means inhibition above about 50%; inactive means the rest.

For CC1CCCN(C(=O)Cn2nnc(-c3cccnc3)n2)C1 (stereo not drawn) the results were miR-122 sensor 91*, DYRK1A inh -4, Wnt bcat act 0 and NSD2 inh -1.
Screening COCc1nc(-c2ccc(-c3ccc(OC)cc3)nc2OC)no1 returned miR-122 sensor -5, DYRK1A inh 8, Wnt bcat act 20 and MITF TRPM1 HTS 24.
Screening COc1ccc2c3c([nH]c2c1)[C@@H](CO)NCC31CN(C(=O)Nc2ccc3c(c2)OCO3)C1 returned INS-1E GSIS act 5.
Screening Cc1nc(C(Cl)(Cl)Cl)nc2[nH]ccc(=O)c12 returned DYRK1A inh 4, INS-1E GSIS act 130*, Wnt bcat act -1, MITF TRPM1 HTS -6 and NSD2 inh 2.
For CN(C)S(=O)(=O)c1ccc2nc(NC(=O)c3cccnc3)sc2c1 the results were miR-122 sensor 5, DYRK1A inh 0, Wnt bcat act 38*, MITF TRPM1 HTS 61 and NSD2 inh 1.
For Cc1nn(C)c(Oc2ccccc2)c1CCNS(=O)(=O)c1ccc(Cl)cc1 the results were miR-122 sensor 70, DYRK1A inh 1, Wnt bcat act -4 and NSD2 inh -4.
For CC(C)(C)CC(C)(C)c1ccc(OCCOCC[N+](C)(C)Cc2ccccc2)cc1 the results were miR-122 sensor -13, DYRK1A inh 3, Wnt bcat act -13 and MITF TRPM1 HTS -77.
For COc1ccc(N2C(=O)c3ccccc3C2O)cc1 (stereo not drawn) the results were DYRK1A inh 5, INS-1E GSIS act 2, Wnt bcat act 44*, MITF TRPM1 HTS 21 and NSD2 inh -1.
Screening Cc1cc(C)c(CSc2nnnn2-c2ccc(C(=O)O)cc2)c(C)c1 returned DYRK1A inh -6, INS-1E GSIS act 89*, Wnt bcat act -1, MITF TRPM1 HTS -1 and NSD2 inh 0.
For CCN1/C(=C/c2ccc3cc(C)ccc3[n+]2CC)Sc2cc(C)c(C)cc21 the results were miR-122 sensor -28, DYRK1A inh 1, INS-1E GSIS act -50, Wnt bcat act -9, MITF TRPM1 HTS -70 and NSD2 inh 161*.
Screening COc1ccc(-c2ccc(C(=O)C3CC3)cc2)cc1 returned DYRK1A inh 0, INS-1E GSIS act -6, Wnt bcat act 27, MITF TRPM1 HTS 107* and NSD2 inh 1.
Screening CC(=O)OCCCN1c2ccccc2Nc2nnc(-c3ccccc3)cc21 returned miR-122 sensor 7, DYRK1A inh 4, MITF TRPM1 HTS 98* and NSD2 inh 2.
`Cc1c(C)c2ccc(OCC(=O)Nc3nccs3)cc2oc1=O` gave miR-122 sensor 1, DYRK1A inh -3, INS-1E GSIS act -3, Wnt bcat act 22, MITF TRPM1 HTS -11 and NSD2 inh -7.
CCCC(=O)N(C)c1nnc(-c2ccc(OC)cc2)s1 was read as miR-122 sensor -4, DYRK1A inh -6, Wnt bcat act 34* and MITF TRPM1 HTS 57.
Screening CC(C)NC(=O)Nc1ccc2c(c1)C(=O)N([C@@H](C)CO)C[C@@H](C)[C@H](CN(C)S(=O)(=O)c1cccs1)O2 returned miR-122 sensor -5[16.7 µM] and INS-1E GSIS act 7.
`COc1ccc(NC(=O)N(C)C[C@H]2Oc3ccc(NC(=O)Nc4ccc(C(F)(F)F)cc4)cc3CC(=O)N([C@@H](C)CO)C[C@H]2C)cc1` gave miR-122 sensor 201*[16.7 µM] and INS-1E GSIS act -24.
Screening O=C(C[C@H]1C[C@H]2c3cc(NC(=O)Cc4ccncc4)ccc3O[C@H]2[C@H](CO)O1)NCc1ccc(-c2ccccc2)cc1 returned miR-122 sensor 14[16.7 µM] and INS-1E GSIS act -38.
`O=C(COn1nnc2ccccc21)NCC1CCCCC1` gave miR-122 sensor 0, DYRK1A inh -6 and Wnt bcat act 36*.
Clc1ccc2nc(CSc3nncn3-c3ccccc3)cn2c1 was read as DYRK1A inh -4, Wnt bcat act -5, MITF TRPM1 HTS -8 and NSD2 inh -2.
`Cc1ccc(NC(=O)c2cc(-c3cccs3)on2)cc1C` gave miR-122 sensor 0, DYRK1A inh -2, INS-1E GSIS act 0, Wnt bcat act 39*, MITF TRPM1 HTS 99* and NSD2 inh 2.
For CN(CC(=O)Nc1ccc(F)cc1)C(=O)CSc1nnc(Cc2ccccc2)o1 the results were DYRK1A inh 5, INS-1E GSIS act 0, Wnt bcat act 63*, MITF TRPM1 HTS -12 and NSD2 inh -2.
For CC(C)c1ccc(NC(=O)c2cc(Br)ccc2Br)cc1 the results were miR-122 sensor 17, DYRK1A inh -1, INS-1E GSIS act -14, Wnt bcat act -1, MITF TRPM1 HTS 29 and NSD2 inh -2.
For CN1CCN(C(=O)C[C@H]2C=C[C@@H](NC(=O)Cc3ccccn3)[C@@H](CO)O2)CC1 the results were miR-122 sensor -16[16.7 µM] and INS-1E GSIS act -8.
For CCC(=O)Nc1ccc(S(=O)(=O)NCCc2ccccc2)cc1 the results were miR-122 sensor inconclusive, DYRK1A inh 0, Wnt bcat act -3 and NSD2 inh -3.
`COc1ccc(C(=O)Nc2ccccc2C(=O)NCC2CCCO2)cc1` (stereo not drawn) gave miR-122 sensor -3, DYRK1A inh -1, INS-1E GSIS act 52*, Wnt bcat act -1, MITF TRPM1 HTS 14 and NSD2 inh -4.
`O=C(Cc1cccc2ccccc12)Nc1ccc(OC(F)F)c(Cl)c1` gave miR-122 sensor 94*, DYRK1A inh -1, INS-1E GSIS act -4, MITF TRPM1 HTS -14 and NSD2 inh -4.
`O=C(Nc1nc(-c2nc3ccccc3s2)cs1)C1CC1` gave miR-122 sensor -13, DYRK1A inh 5 and Wnt bcat act 49*.
`C[C@@H]1CCCCO[C@@H](CN(C)C(=O)Nc2ccccc2)[C@H](C)CN([C@H](C)CO)C(=O)c2cc(NS(=O)(=O)c3ccc(F)cc3)ccc2O1` gave miR-122 sensor -1[16.7 µM] and INS-1E GSIS act -23.
CC(C)NC(=O)c1ccc2c3n(nc2c1)-c1ccc(Cl)cc1CO3 was read as miR-122 sensor -15, DYRK1A inh 0, INS-1E GSIS act -12, Wnt bcat act 34* and MITF TRPM1 HTS 102*.
`Cc1ccc(NC(=S)Nc2cc(C)on2)cc1` gave miR-122 sensor 8, INS-1E GSIS act 1, Wnt bcat act 49* and NSD2 inh 0.
Cc1noc(C)c1NC(=O)Nc1ccc2c(c1)CC(=O)N([C@H](C)CO)C[C@@H](C)[C@@H](CN(C)S(=O)(=O)c1ccccc1)O2 was read as miR-122 sensor -7[16.7 µM] and INS-1E GSIS act -9.
Screening CCCc1nc2oc3ccccc3c(=O)c2c(=O)n1-c1ccccc1 returned miR-122 sensor 3, INS-1E GSIS act -5, Wnt bcat act 15 and NSD2 inh 1.
